Several values for one entry are separate records, joined by “and”; a condition that tells them apart may be missing. Equal values may be shown once. The source holds several records for some structures; these can differ, active in one and inactive in another. Activity calls are given as the source filed them. How the source made its calls: active means hit-call score of the fitted dose curve at least 0.9, where 1 is the maximum; inactive means score below 0.9.
Test: CCTE_Shafer_MEA_dev_burst_rate: CCTE's Neural Network Formation Assay for Burst Rate, Shafer Lab (AID 2284042);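 on AC50: potency for loss of burst rate below DMSO control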
In short: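 Cells plated, treated day 0; recorded DIV 5, 7, 9, 12; fed and re-treated DIV 5, 9. Endpoint: bursts per recording time, active-electrode well mean, trapezoidal AUC, fitted in decreasing direction against DMSO baseline.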

**Q.** For `C=CCC1=C(C)[C@@H](OC(=O)[C@@H]2[C@@H](C=C(C)C)C2(C)C)CC1=O`, which outcome is on record?
**A.** inactive

**Q.** With `COP(=S)(OC)Oc1nc(Cl)c(Cl)cc1Cl` as the compound, how does the outcome read?
**A.** inactive

**Q.** For `CNC(=O)ON=CC(C)(C)SC`, which outcome is on record?
**A.** inactive

**Q.** With `CCCCOC(=O)c1ccccc1C(=O)OCCCC` as the compound, how does the outcome read?
**A.** inactive

**Q.** With `CCOC(=O)CC(SP(=S)(OC)OC)C(=O)OCC` (centres undefined) as the compound, how does the AC50 read?
**A.** 22.7 µM (active) and 2.98 µM (active)

**Q.** With `CCCCNC(=O)n1c(NC(=O)OC)nc2ccccc21` as the compound, how does the outcome read?
**A.** inactive

**Q.** Which AC50 does the source give for `CO/C=C(/C(=O)OC)c1ccccc1Oc1cc(Oc2ccccc2C#N)ncn1` here?
**A.** 1.14 µM (active) and 1.39 µM (active)

**Q.** For `N#Cc1nn(-c2c(Cl)cc(C(F)(F)F)cc2Cl)c(N)c1S(=O)C(F)(F)F` (centres undefined), which outcome is on record?
**A.** inactive

**Q.** For `CCCCC(CC)COC(=O)c1ccccc1C(=O)OCC(CC)CCCC` (centres undefined), which AC50 is on record?
**A.** 2.98 µM (active) and 6.34 µM (active)

**Q.** And the outcome?
**A.** inactive

**Q.** For `CCOc1cc(Oc2ccc(C(F)(F)F)cc2Cl)ccc1[N+](=O)[O-]`, which AC50 is on record?
**A.** 9.62 µM (active)

**Q.** Which outcome does the source give for `C=CC1(C)OC(=O)N(c2cc(Cl)cc(Cl)c2)C1=O` (centres undefined) here?
**A.** inactive

**Q.** With `CN(C)C(=S)SSC(=S)N(C)C` as the compound, how does the AC50 read?
**A.** 0.0127 µM (active)

**Q.** Which AC50 does the source give for `Cc1ccc(-c2c(Cl)nc(C#N)n2S(=O)(=O)N(C)C)cc1` here?
**A.** 15.2 µM (active)
